Results reported in PubChem BioAssay AID651814 (National Center for Advancing Translational Sciences (NCATS), 2012).
The whole screen tested about 2,100 compounds, of which about 590 (28%) were called active. Inconclusive results (about 42%) are left out. The list shows a part of the results. Unmarked numbers belong to inactive results. Calls come from the whole dose curve; as a rule, active = well fitted inhibition curve with a large enough effect; inconclusive = small, poorly fitted or top-dose-only effect; inactive = flat fitted curve, though single readings scatter.

target: DNA dC->dU-editing enzyme APOBEC-3F (Homo sapiens) (UniProt Q8IUX4); assay: qHTS for inhibitors of Vif-A3F interactions: Cherry picks; settings: HeLa A3F-eYFP + Vif (tagged APOBEC3F with the HIV-1 protein that degrades it), eYFP fluorescence, 24 h; note: nearly all actives have a fitted effect of over 70% in size;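 for max response: % of control where 0% means no effect; active compounds raise eYFP fluorescence by blocking Vif-driven A3F loss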
From the text: The recent discovery and characterization of host restriction factors, which provide a potent defense to invading retroviruses, has provided new targets for antiviral drug development. APOBEC3G (A3G) and APOBEC3F (A3F) are potent cytidine deaminases that block HIV-1 replication; HIV-1 expresses the Vif protein, which counteracts A3G and A3F by binding to them and inducing their proteasomal degradation. The Vif-A3G and Vif-A3F interactions provide two potential targets for development of small molecules which can interfere with the ability of Vif to degrade A3G or A3F. […] To identify inhibitors that can interfere with Vif mediated degradation of A3G and A3F, we have developed Hela cell lines that stably express A3G or A3F tagged with eYFP at the C-terminal end (A3G-eYFP or A3F-eYFP, respectively) and Vif. In the absence of an inhibitor, Vif induces degradation of A3G-eYFP and A3F-eYFP, and the cells are not fluorescent. In the presence of an inhibitor, it is expected that Vif will be unable to degrade A3G-eYFP and/or A3F-eYFP, resulting in an increase in yellow fluorescence. In this assay, Vif A3F was screened against the cherry picks ordered from the MLSMR. NIH Chemical Genomics Center [NCGC] NIH Molecular Libraries Probe Centers Network [MLPCN] MLPCN Grant: MH093245 Assay Submitter (PI): Vinay Pathak, National Cancer Institute
A3F-Vif cells were harvested from T225 flask and resuspended in phenol free OPTI-MEM medium with 5% FBS. Then 5 uL of 140,000 cells/mL resuspended cells was dispensed into each well of low base Aurora COC 1,536-well plates (black walled, clear bottom) using a Multidrop Combi dispenser. After overnight culture at 37 deg C with 5% CO2, a total of 23 nL of compounds at 5 selected concentrations from the NPC or positive control (2 mM stock of MG132) in DMSO was transferred to each well of the assay plate using a pintool (Kalypsys, San Diego, CA), and the plates were further incubated at 37 deg C with 5% CO2 for 24 hours. After that, the plates were measured on Acumen Explorer (TTP Lab Tech). The fluorescence was detected by 488 nm/Ex and […].
Potency is the fitted concentration of half-maximal effect.

Chain of DNA dC->dU-editing enzyme APOBEC-3F (Homo sapiens) (Q8IUX4 whole entry, looked up): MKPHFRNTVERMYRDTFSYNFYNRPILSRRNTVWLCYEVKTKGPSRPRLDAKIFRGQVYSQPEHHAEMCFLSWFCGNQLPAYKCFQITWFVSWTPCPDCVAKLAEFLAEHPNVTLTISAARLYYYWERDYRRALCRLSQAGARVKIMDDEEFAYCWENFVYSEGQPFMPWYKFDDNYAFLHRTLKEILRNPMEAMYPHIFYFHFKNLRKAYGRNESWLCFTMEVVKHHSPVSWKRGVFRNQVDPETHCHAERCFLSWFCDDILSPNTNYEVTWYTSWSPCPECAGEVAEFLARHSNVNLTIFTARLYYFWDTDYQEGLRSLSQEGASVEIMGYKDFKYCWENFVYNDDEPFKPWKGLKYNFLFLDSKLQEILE

Row | Structure (SMILES) | max response [%] | Potency
1 | CSc1nc(N)c(C#N)c(-c2ccccc2Cl)c1C#N | -19.1 | –
2 | COc1ccc(Nc2nc(C)nc3sc4c(c23)CCC4)cc1O | -29.4 | –
3 | CCNc1cc(N2CCN(C3CCCCC3)CC2)c2noc3c2c1C(=O)c1ccccc1-3 | – | 18.4 µM (active)
4 | CCC(=O)Nc1nonc1-c1nc2ccccc2n1Cc1ccccc1 | -26.4 | –
5 | CCOC(=O)c1c(-c2ccc(OC)cc2)csc1/N=C/C1C(=O)CCCC1=O | -2.18 | –
6 | Cn1c(=O)c(N)c2c3c(c(Br)ccc31)C(=O)c1ccccc1-2 | 0.0476 | –
7 | S=C(Nc1cccc2ccccc12)NN1CCCCCC1 | 0.0404 | –
8 | COc1cc(OC)cc(C(=O)Nc2ccc(N3CCN(C(=O)c4cccs4)CC3)cc2)c1 | -11.5 | –
9 | Cc1cc(NC(=O)/C(C#N)=C/c2ccc(-c3ccc(SC(F)F)cc3)o2)n(-c2ccccc2)n1 | – | 3.66 µM (active)
10 | COc1ccc(N/C=C/C(=O)c2sc(-c3ccccc3)nc2C)cc1 | -17.8 | –
11 | CCOC(=O)Cn1c(=O)c(-c2cc(Br)ccc2N)nc2ccccc21 | – | 8.2 µM (active)
12 | COc1cc(NC(=O)c2ccco2)c(C(=O)OCC(=O)c2c[nH]c3ccccc23)cc1OC | -11.7 | –
13 | Cc1noc(C)c1C(=O)OCC(=O)Nc1ccccc1SCC#N | -24.1 | –
14 | O=C1NC(c2ccccc2Br)=N/C1=C\c1ccco1 | -25.1 | –
15 | O=C(NC(=S)N1CCN(C2CCCCC2)CC1)c1ccccc1 | 3.13 | –
16 | CCN(CC)c1ccc2cc(-c3nc4sc5c(c4c(=O)[nH]3)CCC(C(C)(C)C)C5)c(=O)oc2c1 (stereo not given) | 13.2 | –
17 | O=C(CSc1nc2ccccc2s1)c1cc2ccccc2o1 | -2.01 | –
18 | Cc1cccc(CN2C(=O)N/C(=C/c3ccc(C)s3)C2=O)c1 | – | 9.94 µM (active)
19 | O=C(CN1C(=O)CSc2ncccc21)Nc1cccc(Cl)c1 | -15.2 | –
20 | Cc1sc(NC(=O)c2sc3nc4c(C)cccc4cc3c2N)c(C#N)c1C | – | 17.7 µM (active)
21 | Cc1cc(-c2nc(C)c(C(=O)NN)s2)no1 | -13.4 | –
22 | COc1cc(/C=C2\SC(=S)N(NC(=O)c3ccc(O)c(OC)c3)C2=O)ccc1O | -7.15 | –
23 | CN1C(=O)C(O)(C2COC(C)(C)CC2=O)c2cc(Br)ccc21 (stereo not given) | -0.16 | –

Row | Structure (SMILES) | max response [%] | Potency
24 | CC(NC(=O)/C(C#N)=C/c1ccc([N+](=O)[O-])o1)c1ccccc1 (stereo not given) | – | 7.31 µM (active)
25 | CCOC(=O)N1CCC(Nc2nc3ccccc3nc2NS(=O)(=O)c2ccc(Cl)cc2)CC1 | -1.97 | –
26 | CN(C)c1ccc(/C=N/NC(=O)c2cc(-c3ccc4c(c3)OCO4)n[nH]2)cc1 | – | 17.7 µM (active)
27 | O=C(N/N=C/c1ccc([N+](=O)[O-])o1)c1sc2ccccc2c1Cl | – | 8.2 µM (active)
28 | CCOc1ccc(Br)cc1C1C(C(=O)OC)=C(N)Oc2cc(N(C)C)ccc21 (stereo not given) | -21.7 | –
29 | O=C(CN1c2ccccc2Sc2ccccc21)NNC(=O)Nc1cccc(Cl)c1 | -28.8 | –
30 | Cc1ccc(/C=N/NC(=O)c2nc3nc(C)cc(C)n3n2)cc1 | 1.02 | –
31 | O=S(=O)(Nc1nc2ccccc2nc1OCC(F)(F)F)c1cccs1 | -0.45 | –
32 | O=C1CC(c2ccccc2)Cc2[nH]c(=O)c(-c3nc(-c4cccc(Cl)c4)cs3)cc21 (stereo not given) | – | 4.11 µM (active)
33 | Nc1ccccc1/C=C/c1ccnc2ccccc12 | – | 23.1 µM (active)
34 | O=c1oc2cc(O)ccc2cc1-c1nc(-c2ccc(Cl)c(Cl)c2)cs1 | – | 0.651 µM (active)
35 | Oc1ccc(-c2nc(-c3ccc(O)c(O)c3)cs2)cc1 | – | 4.44 µM (active)
36 | Cc1ccc2nc(/C(C#N)=C/c3ccc(-c4ccc(C(=O)OC(C)C)cc4)o3)[nH]c2c1 | – | 2.06 µM (active)
37 | CC(C)OC(=O)c1c2c(n3ccccc13)C(=O)c1ccccc1C2=O | – | 4.61 µM (active)
38 | Cc1ccccc1-n1c(/C=C/c2c(C)n(C)c3ccccc23)nc2ccccc2c1=O | – | 8.2 µM (active)
39 | O=C1/C(=C/c2ccc(N3CCCC3)cc2)NC(=S)N1C1CC1 | – | 5.17 µM (active)
40 | COc1ccc(-c2ccc3c(c2)S(=O)(=O)c2cccc(C(=O)NCCOc4ccccc4)c2C3=O)cc1OC | – | 15.8 µM (active)
41 | CCCOc1ccc(N)cc1N | 4.36 | –
42 | O=C(O)Cc1sc(NC2CCCCC2)nc1-c1ccc(Cl)cc1 | -1.51 | –
43 | COc1cccc(C2CC(c3ccccc3)=NN2S(=O)(=O)c2ccc(C)cc2)c1OC (stereo not given) | -28.4 | –
44 | Cc1ccc(NC(=O)/C(C#N)=C\c2ccc(-c3ccc(Cl)cc3)o2)c(C)c1 | – | 7.31 µM (active)
45 | COc1ccc(C(C)(O)c2nc(-c3ccccc3OC)cs2)cc1 (stereo not given) | -27.4 | –
46 | CN(C)c1ccc(/C=C/c2cc[n+](C)cc2)cc1 | – | 15.8 µM (active)

Row | Structure (SMILES) | max response [%] | Potency
47 | COc1ccc(-n2c(O)c(/C=N/NS(=O)(=O)c3cccc([N+](=O)[O-])c3)c3ccccc3c2=O)cc1OC | – | 17.7 µM (active)
48 | CCN1/C(=C/C=C2/SC(=Nc3cccc4ncccc34)N(C)C2=O)Sc2ccccc21 | – | 16.4 µM (active)
49 | NC(=S)N/N=C/c1cccc(O)c1O | -21 | –
50 | O=C(NC1CCCCC1)c1cccc2c1C(=O)c1ccc(N3CCC(Cc4ccccc4)CC3)cc1S2(=O)=O | – | 12.5 µM (active)
51 | COc1cccc(NC(=O)c2sc3nc(C)c(C(=O)Nc4ccc(C)cc4C)c(-c4ccco4)c3c2N)c1 | -5.66 | –
52 | CCN(CC)c1ccc(/C=C/c2cccc[n+]2C)c(OC)c1 | – | 3.14 µM (active)
53 | CC(C)NC(=S)N/N=C1\CCCCc2ccccc21 | 2.14 | –
54 | CC[n+]1ccccc1/C=C1\Sc2ccc(C)cc2N1C | – | 23.1 µM (active)
55 | Cc1ccc(-n2c(=O)c3ccc(C(=O)NCc4ccccc4Cl)cc3n(CC(=O)Nc3cccc(Cl)c3)c2=O)cc1 | -26 | –
56 | CC(=O)c1cc(NC(=O)c2ccc(Cl)cc2)c(=O)oc1/C=C/N(C)C | – | 6.27 µM (active)
57 | COC(=O)c1ccc(NC(=O)CC2Nc3cc(C)c(C)cc3NC2=O)cc1 (stereo not given) | – | 6.51 µM (active)
58 | COc1cc(C(=O)NCCOc2cc(C)cc(C)c2)c(Br)c(OC)c1OC | -22.9 | –
59 | CC1(C)Cc2ccccc2C2CC(O)C(=O)N21 (stereo not given) | -21.2 | –
60 | O=C(/C=C/c1cccs1)NCc1ccc2c(c1)OCO2 | 1.53 | –
61 | CCCN1C(=O)S/C(=C\c2ccc(N3CCOCC3)o2)C1=O | – | 2.8 µM (active)
62 | Cn1nnnc1SCCNCc1cc(Br)ccc1OCc1ccccc1Cl | -14.7 | –
63 | Cn1cccc1/C=C1\SC(=Nc2ccc(O)cc2)NC1=O | – | 12.5 µM (active)
64 | C=CCN1C(=O)c2cccc3c(N4CCCCC4)ccc(c23)C1=O | – | 16.4 µM (active)
65 | N#Cc1cccc(NC(=O)CSc2ccc3c4c(cccc24)C(=O)c2ccccc2-3)c1 | – | 2.31 µM (active)
66 | CCCN1C(=O)/C(=C\C=C2\N(CC)c3ccccc3C2(C)C)SC1=S | – | 2.06 µM (active)
67 | CN(C)c1ccc2ccc3cccc4ccc1c2c34 | – | 9.2 µM (active)
68 | Cc1cc(N2CCN(c3ccc([N+](=O)[O-])c4cccnc34)CC2)c2ccccc2n1 | – | 10.3 µM (active)
69 | CCSC1=N/C(=C\C=C2/Oc3ccccc3N2CC)C(=O)S1 | – | 20.6 µM (active)

Row | Structure (SMILES) | max response [%] | Potency
70 | O=C(O)CSc1cc(NS(=O)(=O)c2cccc([N+](=O)[O-])c2)c2ccccc2c1O | -12.8 | –
71 | O=C(Nc1cc(Cl)ccc1-n1cncn1)c1ccc([N+](=O)[O-])s1 | – | 15.8 µM (active)
72 | COc1ccc(C)cc1NCc1cc(=O)oc2cc(-c3ccccc3)c(O)cc12 | -18.7 | –
73 | O=C(NC(=S)N1CCN(c2ccccn2)CC1)c1ccccc1 | 0.282 | –
74 | CCn1c(SCC(=O)N/N=C/c2ccc(C)s2)nc2ccccc21 | -29.4 | –
75 | CCN(CC)c1ccc2cc(-c3nc4ccccc4n3C)c(=O)oc2c1 | – | 4.11 µM (active)
76 | O=C1/C(=C/c2c[nH]c3ccccc23)CCC/C1=C\c1c[nH]c2ccccc12 | – | 16.4 µM (active)
77 | CC1=CC(C)(C)NC(=S)N1c1ccc2ccccc2c1 | 1.72 | –
78 | O=C(/C=C/c1ccncc1)c1cc(Cl)ccc1O | 3.83 | –
79 | CCOc1cc(Br)cc(/C=C2\SC(=Nc3ccccc3)NC2=O)c1O | -27.7 | –
80 | N#C/C(=C\c1ccc(N2CCOCC2)o1)C(=O)NC1CCCCC1 | – | 15.8 µM (active)
81 | Cc1cc(C)cc(Oc2nc(C(F)(F)F)nc3ccccc23)c1 | -26.3 | –
82 | COC(=O)c1[nH]c2c(c1C(=O)OC)CCc1ccccc1-2 | -7.85 | –
83 | C=C1C(=O)O[C@@H]2[C@H]1[C@@H](OC(=O)/C(C)=C/C)C/C(C)=C\C(=O)/C=C(\C)[C@@H]2O | -29.6 | –
84 | Nc1c(C(=O)c2ccc(Cl)cc2)sc2nc3c(cc12)CCC3 | – | 23.1 µM (active)
85 | COc1ccc(NC(=O)C2Cc3c(-c4cccc(C(C)=O)c4)ccnc3O2)cn1 (stereo not given) | -25.1 | –
86 | C/C(=N/NC(N)=S)c1ccc(Br)s1 | 1.12 | –
87 | O=C(NCc1ccccc1C(F)(F)F)c1cccc2c1C(=O)c1ccc(N3CCC(N4CCCCC4)CC3)cc1S2(=O)=O | – | 16.4 µM (active)
88 | CN1/C(=C\C=C2/SC(=S)N(CC(=O)O)C2=O)C(C)(C)c2ccccc21 | -6.86 | –
89 | CCc1c(C)nc(SCC(=O)c2cccs2)c(C#N)c1C | 0.208 | –
90 | COc1ccc(C(=O)NC2CCCc3ccccc32)cc1[N+](=O)[O-] (stereo not given) | -23.5 | –
